# Results published in PubChem BioAssay (NCI).
# The panel holds about 83,000 compounds, 20% with a hit somewhere; the sample as a whole holds those more often.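 The endpoint reported here, percent growth, reads 100 for growth as untreated, 0 for no net growth and -100 for all cells dead.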 Values without a mark were called inactive. Calls of active or inactive are those of the source. Rule for the calls: active = growth percent below 10; inactive = the rest.
# Test system: HL-60(TB) leukemia
# Assay: NCI-60 one-dose screen, 48 h (100 = growth as untreated, 0 = no growth, -100 = all killed)
# Conditions: 10 µM unless noted
row,SMILES,growth
1,CC(=O)O[C@H]1CC[C@@]2(C)C(=CC[C@@H]3[C@@H]2CC[C@]2(C)C(=O)N(O)C(=O)C[C@@H]32)C1,105%
2,COc1cc(-c2ccc3c(c2)NC(=O)/C3=C\c2ccc[nH]2)ccc1O,-12.6% (active)
3,COc1cc(C(=O)O)c(O)c(C(C)(C)C)c1,106%
4,COc1ccc2[nH]c(=O)c(/C=C/C(=O)c3ccccc3OC)cc2c1,-2.46% (active)
5,COc1cccc(-c2nn(C(C)(C)C)cc2-c2ccnc(NCCCNS(=O)(=O)c3ccc(C)cc3)c2)c1,105%
6,O=c1ccn(C2CC(O)C(COC(c3ccccc3)(c3ccccc3)c3ccccc3)O2)c(=O)[nH]1 (stereo not given),10.1% [100 µM]
7,COC(=O)C[C@@H]1CC=CC(=O)/C1=C(O)/C=C/c1ccccc1,-10.7% (active)
8,O=C(O)CCC(=O)c1ccc(C2CCCCCC2)cc1,107%
9,COc1c2ccoc2c(/C=C/C=O)c2oc(-c3ccccc3)cc(=O)c12,7.67% (active)
10,CCC(C)CC(CC)NCCN1CCN(C(CC)CC(C)CC)C1=S (stereo not given),39.8%
11,CCN(CC)CCNC(Cc1ccccc1)c1ccc(OCc2ccccc2)cc1 (stereo not given),46.8%
12,CN1C(=O)C(=Cc2cn(Cc3ccccc3)c3ccc(Br)cc23)C(=O)N(C)C1=O,73.3%
13,COCCn1cc(-c2csc(-c3c[nH]c4ccc(F)cc34)n2)c2cccnc21,13.9%
14,COc1ccc(C2=CN3CC=CC3CC2=O)cc1 (stereo not given),106%
15,Cc1cc2c(C#N)n3c(c2cc1C)C(=O)C(c1ccccc1)Oc1ccccc1-3 (stereo not given),36.3%
16,Nc1nc(N)c2nc(-c3cccc(O)c3)c(-c3cccc(O)c3)nc2n1,120%
17,O=C(COc1cc(O)c2c(=O)cc(-c3ccccc3)oc2c1)Nc1ccccc1,74.5%
18,CCN1CCN(CCCN(C[C@H]2Cc3ccccc3CN2)[C@H]2CCCc3cccnc32)CC1,62.8%
19,COc1ccc2c(CCCc3ccc(Cl)cc3Cl)c3[n+](cc2c1OC)CCc1cc2c(cc1-3)OCO2,-41.4% (active)
20,CN1CCN(Cc2ccc(NC(=O)c3cncc(C#Cc4cnc(N)c5ncccc45)c3)cc2Cl)CC1,21.5%

row,SMILES,growth
1,COc1ccc(C2=Nn3c(nnc3-c3cc(Cl)cc(Cl)c3Cl)SC2)cc1,-32% (active)
2,CN(C)CCn1c(=O)c2ccccc2n2nc3ccccc3c12,70.3%
3,CC12CCC3C(CCC4CC(O)CCC43C)C1C/C(=C/O)C(=O)O2 (stereo not given),107%
4,C=C1c2c(C)nn(-c3ccc(NC(C)=O)cc3)c2N(C)C23CC1C1(C)c4c(C)nn(-c5ccc(NC(C)=O)cc5)c4N(C)C(C)(CC12)C3 (stereo not given),-20.6% (active)
5,O=C(Nc1ncc(Cc2cc(Cl)ccc2Cl)s1)c1cccs1,86.1%
6,CCc1ccccc1NC(=O)c1sc2nc3c(cc2c1N)CCCC3,2.66% (active)
7,O=C1NC(=S)NC(=O)C1=Cc1cn(Cc2cn(Cc3cccc4ccccc34)nn2)c2ccccc12,106%
8,CC(C)=CCC[C@](C)(O)[C@H]1CC[C@]2(C)[C@@H]1CC[C@@H]1[C@@]3(C)CC/C(=N/O)C(C)(C)[C@@H]3CC[C@]12C,5.25% [100 µM] (active)
9,N#CC1=C(N)Oc2c(ccc3ccccc23)C1c1cc(=O)oc2ccc(Cl)cc12 (stereo not given),-10.1% (active)
10,CCCCCCCCCCCCNC(=O)[C@H]1CSC(c2ccc(OC)c(F)c2)N1 (stereo not given in full),-70.3% (active)
11,COC(=O)Nc1cccc(Cl)c1OC,103%
12,Cn1cc(NC(=O)Nc2cc(C(=O)O)n(C)c2)cc1C(=O)O,90.1%
13,CCOC(CNC(=O)c1cccc([N+](=O)[O-])c1)OCC,105%
14,c1cc(OCCN2CCCCCC2)ccc1CNc1ccc2nc(CCC3CCCCC3)[nH]c2c1,22.9%
15,CC(C)N=C(N)/N=C(\N)Nc1ccc2ccc3ccccc3c2c1,-47.8% (active)
16,COc1ccccc1/C=N\N/C(N)=N\N=C\c1ccccc1OC,-25.9% (active)
17,CC1(c2ccc(Cl)cc2)OC(=O)CC(=O)O1,74.7%
18,COC(=O)c1nc(=S)[nH]c(C(=O)OC)c1C(=O)c1ccc2ccccc2c1,122%
19,COc1ccc(C2=Nc3c(N)ncnc3NC(c3cccc(Nc4ccnc5cc(C(F)(F)F)ccc45)c3)C2)cc1 (stereo not given),42.7%
20,NC(=O)c1c(NC(=O)c2ccccn2)sc2c1CCC(=O)C2,-0.0087% (active)
